Among the data in PubChem BioAssay (NCATS) are Potency and viability, % of control values, retold here.

Results filed as inconclusive are left out. Values without a mark were called inactive. The source made the active and inactive calls. Calls come from the whole dose curve; as a rule, active = well fitted cell-killing curve with a large enough effect; inconclusive = small, poorly fitted or top-dose-only effect, or effect the other way; inactive = no such curve, though single readings can be large or run the other way.
Potency is the fitted concentration of half-maximal effect.

The nature of this experiment: Viability qHTS for spleen associated tyrosine kinase inhibitor (SYKi) drug resistant MV4-11 cells (AID 1963824). Note: nearly all actives have a fitted effect of over 35% in size. The note with it: SYKi-resistant MV4-11 viability, CellTiter-Glo, 72 h; series mostly up to 45 µM. The essentials: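 CellTiter-Glo luminescence, read 10 min after reagent addition, reports viability after a 72 hr compound exposure. Cells are an MV4-11 line made resistant to SYK inhibition, seeded at 500 per well onto compound-containing plates.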
For orientation: In qHTS, concentration-response curves come from the screen itself.
With `CN(C)CC/C=C1\c2ccccc2Sc2ccc(Cl)cc21`, the Potency was 15 µM (active).

Regarding `COc1ccc(C2(O)CCC(N3CC[C@@H](NC(=O)CNC(=O)c4cccc(C(F)(F)F)c4)C3)CC2)cn1` (stereo not given in full), the Potency result is “inactive”.

With `CCC(C)C(=O)OC1CC(O)C23C4OCC5(C(O)CC2C1(C)C(O)O4)C3C(=O)C(O)C1(C)C(O)(c2ccoc2)CC2OC251` (stereo not given), the Potency is 0.432 µM (active).

Regarding `c1ccc(-c2cnc(Nc3ccc(OCCN4CCCC4)cc3)s2)cc1`, the Potency is 0.0206 µM (active).

With `C[C@@H]1C(=O)O[C@H]2[C@H]1CC[C@@]1(C)C(=O)C=C[C@@](C)(O)[C@H]21`, the Potency entry is “inactive”.

With `COC(=O)[C@@H](NC(=O)[C@H](CC(C)C)NC(=O)N(Cc1ccccc1)C[C@@H](O)[C@H](Cc1ccccc1)NC(=O)OC(C)(C)C)C(C)C`, the Potency was 3.35 µM (active).

In the case of `CCCCCCCCn1cc(CN(CC)CC)c2cc(-c3cnc(N)nc3)ccc21`, the Potency was 2.59 µM (active).

As to `O=C(O)CCc1cc2ccoc2cc1O[C@@H]1O[C@H](CO[C@@H]2OC[C@](O)(CO)[C@H]2O)[C@@H](O)[C@H](O)[C@H]1O`, the Potency entry was “inactive”.

For the compound `CC1OC(OC2C(CO)OC(OCC3OC(OC(=O)C45CCC(C)(C)CC4C4=CCC6C7(C)CCC(OC8OC(CO)C(O)C(OC9OC(CO)C(O)C(O)C9O)C8O)C(C)(C)C7CCC6(C)C4(C)CC5)C(O)C(O)C3O)C(O)C2O)C(O)C(O)C1OC1OC(CO)C(O)C(O)C1O` (stereo not given), the viability, % of control is 88.5% [at 9.25 µM].

For the compound `O=Nc1c(-c2c(O)[nH]c3ccc(F)cc23)[nH]c2ccccc12`, the Potency was 0.058 µM (active).

Turning to `CC(=O)O[C@@H]1[C@@H](OC(C)=O)[C@H](C)O[C@@H](O[C@H]2[C@@H]3C=CO[C@@H](O[C@@H]4O[C@H](CO)[C@@H](O)[C@H](O)[C@H]4O)[C@@H]3[C@@]3(CO)O[C@@H]23)[C@@H]1OC(=O)/C=C/c1ccccc1`, the Potency was 6.11 µM (active).

For the compound `C=C(C)[C@@]1(O)C[C@@]2(C)C(=CC1=O)CC[C@@H](O)[C@@H]2C`, the Potency entry is “inactive”.

Regarding `COc1ccc2c(c1)C(c1ccc(F)cc1)=C(CN1CCCC1)CO2`, the Potency was 20.9 µM (active).

As to `CNC(=O)c1ccc(-c2cnc3cnc(C(=O)N(C)c4ccc(Cl)cc4)cn23)cc1`, the Potency was 18.4 µM (active).

With `COC1C=C(C)C(O)(CO)C2(C)CCCC(C)(C)C12` (stereo not given), the Potency entry was “inactive”.

In the case of `CCCNCCOc1ccc(NC(=O)c2c[nH]c3c2C(=O)CCC3)cc1F`, the Potency was 2.91 µM (active).

For `O=C(/C=C/c1ccc(O)cc1)O[C@H]1[C@H](OC2CCCCC2O)O[C@H](CO)[C@@H](O)[C@@H]1O` (stereo not given in full), the Potency entry was “inactive”.

As to `Cc1ccc(OCCSc2ncccn2)c(Br)c1`, the Potency entry was “inactive”.

As to `CC[C@H](C(=O)Nc1ccccc1N1CCCC1)c1ccccc1`, the Potency is 23.1 µM (active).

For `CC(=O)O[C@@H]1[C@@H](O)[C@H](O[C@@H]2[C@@H](O)[C@@H](O)[C@H](O[C@H]3[C@H](O[C@H]4[C@H](O[C@H]5CC[C@@]6(C)C(CC[C@]7(C)C6CC=C6[C@@H]8CC(C)(C)CC[C@]8(C(=O)O)CC[C@]67C)[C@]5(C)CO)O[C@H](CO)[C@@H](O)[C@@H]4O)OC[C@@H](O)[C@@H]3O)O[C@H]2C)OC[C@H]1O` (stereo not given in full), the Potency is 3.9 µM (active).

As to `C[C@@H]1C[C@@H](O)[C@@]2(CO)C(CO)=CCC[C@@H]2[C@@]12C[C@@H](c1ccoc1)OC2=O`, the Potency result was “inactive”.

For the compound `COc1cc(C[C@H]2C(=O)OC[C@@H]2Cc2ccc(OC)c(OC)c2)ccc1O`, the Potency is 0.255 µM (active).

As for `COc1cc(OC)cc(N2CCN(C(=O)Nc3nc4cc(F)ccc4nc3OC)CC2)c1`, the Potency is 1.05 µM (active).

Regarding `O=C1NC(=O)c2cc(Nc3ccccc3)c(Nc3ccccc3)cc21`, the Potency was 9.2 µM (active).

As to `O=C1CCCC2=C1C(c1ccncc1Br)N=C(Nc1nc3ccccc3o1)N2` (stereo not given), the Potency was 18.4 µM (active).

For the compound `C/C=C(\C)C(=O)O[C@H]1[C@@H](O[C@]2(COC(=O)CC(C)C)O[C@H](COC(=O)C(C)CC)[C@@H](OC(C)=O)[C@@H]2O)O[C@H](COC(C)=O)[C@@H](O)[C@@H]1O` (stereo not given in full), the Potency entry is “inactive”.

Consider `O=C1Nc2ccccc2C(O)(c2ccccc2)C1O` (stereo not given), for which the Potency result was “inactive”.

Take `C/C=C/C=C/C(=O)OC1CC/C=C/C(O)C(O)C(CCC)OC1=O` (stereo not given): the Potency entry was “inactive”.

As to `O=S(=O)(c1ccccc1)N(CC(F)(F)F)c1ccc(C(O)(C(F)(F)F)C(F)(F)F)cc1`, the Potency is 8.2 µM (active).

With `CN1CCN(C2=Nc3ccccc3Nc3ccc(OS(=O)(=O)C(F)(F)F)cc32)CC1`, the Potency is 20.6 µM (active).

As for `Nc1nc2ccc([N+](=O)[O-])cc2s1`, the Potency is 27.3 µM (active).

As for `[O-][n+]1cccc(-c2nc3c(Cl)cccc3cc2[C@@H](Nc2ncnc3cccnc23)C(F)(F)F)c1`, the Potency is 13.2 µM (active).

As to `O=C(Nc1cccc([N+](=O)[O-])c1)c1cccc(S(=O)(=O)N2CCCCCC2)c1`, the Potency is 6.51 µM (active).

For `COc1cc(/C=C/C(=O)OCC2OC(OC3(CO)OC(CO)C(O)C3O)C(O)C(O)C2O)ccc1O` (stereo not given), the Potency result is “inactive”.

Take `CC(C)S(=O)(=O)NC[C@H](C)c1ccc(NC(=O)c2cc(F)cc(F)c2)cc1`: the Potency is 14.6 µM (active).

For `N#Cc1ccc(COc2ccc(-c3cccc4nc(NC(=O)C5CC5)nn34)cc2)cn1`, the Potency is 0.651 µM (active).

As for `CC1=C(C(=O)O)/C(=C/CO[C@@H]2O[C@H](COC(=O)/C=C/c3ccc(O)cc3)[C@@H](O)[C@H](O)[C@H]2O)C(O)C1` (stereo not given in full), the Potency result is “inactive”.

Consider `C=C1CCC2(C(=O)OC3OC(CO)C(O)C(O)C3O)CCC3(C)C(=CCC4C5(C)CCC(OC6OC(CO)C(OC7OC(C)C(O)C(O)C7O)C(OC7OCC(O)C(O)C7O)C6O)C(C)(C)C5CCC43C)C2C1` (stereo not given), for which the viability, % of control is 105% [at 9.25 µM].

With `O=C(C1=CCN2c3c(cccc31)OC[C@H]2CN1CCOCC1)c1cccc2ccccc12`, the Potency was 18.4 µM (active).

In the case of `O=C(Nc1ccc(S(=O)(=O)Nc2nccs2)cc1)c1cc(-c2ccccc2)nc2ccccc12`, the Potency is 16.4 µM (active).
